Where “and” joins values, the source holds several entries; their conditions need not be identical. Identical values can stand only once. This is part of a sample that, as a whole, favours compounds with a hit. Of some 83,000 tested, about 20% had one in any assay.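 For each line, cells grew in 96-well plates with the test compound present at a single concentration for 48 hours.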 Unmarked numbers belong to inactive results. Calls of active or inactive are those of the source. Rule for the calls: active = growth percent below 10; inactive = the rest.

The assay deals with HL-60(TB) leukemia. As to the kind of experiment: NCI-60 one-dose screen, 48 h (100 = growth as untreated, 0 = no growth, -100 = all killed). As to conditions: 10 µM unless noted.
As for `CCN(CC)CCC(CNc1c2ccc(Cl)cc2nc2ccc(OC)cc12)c1ccccc1` (centres undefined), the growth is 28.7%.

Take `C/C(=N/NC(=O)Cn1c2ccccc2c2ccncc21)c1cccs1`: the growth was 83.5%. The value for `COc1cc(/C=C\c2cc(/C=C\c3ccc(O)c(OC)c3)n(C(=O)COc3ccc(Cl)cc3Cl)n2)ccc1O` was -18.7% (active); that for `CC(C)(C)C1=CC(=O)C(C(C)(C)C)=CC1=O` was 92.5% and 106%; that for `CCN(CC)CCCCCCNc1ccnc2cc(Cl)ccc12` was 103%. In the case of `CC1SC(=S)N(c2ccc(Cl)cc2)C1=O` (centres undefined), the growth is 82.7% and 98.2%. Next, `COc1ccc(/C=N/NC(=O)CCN2c3ccccc3Sc3ccccc32)cc1`: 82%; `CCCCN[C@H]1CC[C@@]2(C)[C@@H](CC[C@@]3(C)[C@H]2[C@H](O)C[C@H]2/C(=C(\CCC=C(C)C)C(=O)OC)[C@@H](OC(C)=O)C[C@@]23C)[C@@H]1C`: 0.474% (active). The value for `O=C1Nc2ccccc2/C1=C/c1cccn1CCCCn1c2ccccc2c(=O)c2ccccc21` was 60.2%.

Turning to `COc1ccc(NS(=O)(=O)N2CCCCC2)cc1`, the growth was 115%. The value for `CC(=O)c1c(O)cc2c3c1OC(C)(C)C1CCC(C)(CC31)O2` (centres undefined) was 89.2%; that for `Cc1nnc(NC(=O)c2nc(S(=O)(=O)Cc3ccc(F)cc3)ncc2Cl)s1` was -30.5% (active). Next, `COc1cccc(OC(=O)c2ccccc2)c1OC(=O)c1ccccc1`: 69.6%. The value for `CCCCCCCCCCCCCCCCCCNC(=S)N/N=C/c1ccc(OC)c(OC)c1` was 73.6%; that for `COc1ccccc1CNC(=O)C1c2ccccc2C(=O)N(CC(C)C)C1c1cccs1` (centres undefined) was 67.9%. On to `CCCCOC(=O)c1c(C)[nH]c(/C=C2\N=C(c3ccc[nH]3)C=C2OC)c1C`, for which the growth is 8.01% (active). Consider `Oc1c(Cl)cc(Cl)cc1/C=N/Nc1nnc(N/N=C/c2cc(Cl)cc(Cl)c2O)c2ccccc12`, for which the growth is -24% (active). Regarding `CC(=O)n1nc(C(=O)OC(C)C)c2cc(C)c(C)cc21`, the growth was 83.7%. The value for `CN1CCN(CC#CCNC(=O)[C@]23CCC(C)(C)C[C@H]2C2=CC[C@@H]4[C@@]5(C)Cc6c([nH]c7ccccc67)C(C)(C)[C@@H]5CC[C@@]4(C)[C@]2(C)CC3)CC1` was 49.4%; that for `Nc1ccc2c(O)cc(S(=O)(=O)O)cc2c1` was 89.8% and 67%; that for `COc1cc(C2CC(c3cccc(Nc4ccnc5cc(Cl)ccc45)c3)=NN2C=O)cc(OC)c1OC` (centres undefined) was -7.92% (active). Next, `CCCOC(=O)C1c2cc3c(cc2CC(C)C1C(=O)OCCC)OCO3` (centres undefined): 111%. Next, `CCOC(=O)c1nn(C2CCCCO2)c2ccc(NC(=O)CN3CCOCC3)cc12` (centres undefined): 97%; `CCN(CC)CCOc1ccc(/C=N/Nc2nc3c([nH]2)c(=O)n(C)c(=O)n3C)cc1`: 97.3% and 115%.
